Compound activity as filed in PubChem BioAssay.
HIV RNase H inh-1: HIV-1 RT RNase H inhibitors, primary screen, biochemical, fluorescence | Gag-Pol polyprotein (Human immunodeficiency virus type 1 group M subtype B (isolate … | inhibition, % at 10 µM | AID 565, 2006 | RT-RNase H RNA/DNA duplex cleavage | 65,000 compounds, 1.9% hits; in the data active = inhibition above about 50%
HIV RNase H inh-2: HIV-1 RT RNase H inhibitors, retest, confirmation, biochemical; shares compounds with HIV RNase H inh-1; Recombinant RT RNase H, fluorescent RNA/DNA duplex cleavage; inhibition, % at 10 µM; 1,000 compounds, 39% hits; AID 651, 2007; in the data active = inhibition above about 48%; inconclusive = no clear call, values can overlap the other calls
The depositor's hits bear a star; ? = inconclusive. Shown is part of a subset that was picked to be rich in hits.

SMILES | HIV RNase H inh-1 | others
Cc1cccc(-n2nnc(C(=O)NCc3ccccn3)c2N)c1 | -2
Cc1nc2ncnn2c(N2CCCC(C(=O)Nc3ccc4c(c3)CCC4)C2)c1C (stereo not given) | -2
Cc1nn(CCc2nc(-c3ccco3)cs2)c2[nH]c(=O)cc(C(F)(F)F)c12 | 88* | HIV RNase H inh-2=69*
O=C(CSc1nnc(-c2cccs2)n1-c1ccccc1)NCc1ccc2c(c1)OCO2 | -53
COc1cc(C(=O)Nc2ccc(-c3nc4cc(C)ccc4o3)c(O)c2)cc(OC)c1OC | 0
Cc1cc(C)cc(OCC(=O)Nc2nonc2NC(=O)COc2cc(C)cc(C)c2)c1 | 78* | HIV RNase H inh-2=67*
O=C(NC1CCCc2ccccc21)C1CCN(c2c(N3CCCC3)c(=O)c2=O)CC1 (stereo not given) | -3
COc1ccc(-c2nc(CN3CCC(C(=O)NC(C)C)CC3)c(C)o2)cc1OC | -3
O=C(CSc1ncc(-c2ccc(F)cc2)[nH]1)N1CCCCC1 | 2
O=C(Nc1ccccc1)c1ccc2nc(-c3ccco3)c(-c3ccco3)nc2c1 | 100* | HIV RNase H inh-2=28
O=C(NCc1ccco1)c1cccc2ccccc12 | -4
CCSc1nnc(NC(=O)c2ccccn2)s1 | 3
CN(Cc1ccccc1)C1CC(=O)N(c2ccc(C(=O)O)cc2)C1=O (stereo not given) | 77* | HIV RNase H inh-2=-6
Cc1ccc(-c2nnc(SCC(=O)N3CC(C)CC(C)C3)o2)cc1C (stereo not given) | -5
Cc1ccc(Cn2c(SCC(C)C)nc3c2c(=O)n(C)c(=O)n3C)cc1 | -13
CCOC(=O)c1ccc(N=Cc2nc3ccccc3n2C)cc1 | -4
CCOc1ccccc1N1CSC2=C(C#N)C(c3c(OC)ccc4ccccc34)CC(=O)N2C1 (stereo not given) | 73* | HIV RNase H inh-2=64*
CC(C)Oc1ccc(CNC2CCOC(C)(C)C2)cc1 (stereo not given) | -1
CCC1=NC(c2ccccc2OC)N(O)C1(C)C (stereo not given) | -7
CCOC(=O)CCc1c(C)c(C#N)c2nc3ccccc3n2c1-n1ccnc1C | 2
Cc1ccc(NC(=O)CSc2nnc(-c3ccc(S(=O)(=O)N4CCCC4)cc3)o2)cc1C | 70* | HIV RNase H inh-2=69*
COCCn1c(C)cc(C(=O)CSc2nc(C)nc3sc4c(c23)CCC4)c1C | 3
CCCC(=O)Nc1cc(Cl)ccc1N1CCN(C(=O)CC)CC1 | -8
CCOc1ccc(CCNC(=O)C2CCC(=O)N2C2CCCCC2)cc1OCC (stereo not given) | -17
COC(=O)c1oc2ccc(Br)cc2c1NC(=O)CN1CCN(C)CC1 | -4
SMILES | HIV RNase H inh-1 | others
Cc1ccc(C)c2[nH]c(=O)c(CN(CC3CCCO3)C(=O)NC3CCCCC3)cc12 (stereo not given) | 0
COc1ccc(OC)c(C2CC(=O)N3CN(c4cccc(Cl)c4C)CSC3=C2C#N)c1 (stereo not given) | 21
Cn1c(-c2ccc(C(C)(C)C)cc2)n[nH]c1=S | 38
CCc1ccccc1NC(=O)C(CC)Sc1nc2cc3c(cc2c(=O)n1Cc1ccco1)OCO3 (stereo not given) | 78* | HIV RNase H inh-2=-12
O=C(c1ccco1)N(Cc1cc2ccccc2[nH]c1=O)C1CCCCC1 | 0
Cn1c(NCc2ccco2)nc2c1c(=O)n(Cc1ccc(Cl)c(Cl)c1)c(=O)n2C | 2
N#Cc1nn(-c2ccccc2)nc1N1CCCCC1 | -12
COc1cccc(C2CC(c3ccccc3OC)n3nc(N)nc3N2)c1 (stereo not given) | -1
COc1ccc2c3c(c(=O)oc2c1OCC(N)=O)CCCC3 | -15
COc1nccc(Nc2ccccc2)c1C#N | -4
Cc1c(C(N)=O)sc(N)c1C(=O)OC(C)C | 84* | HIV RNase H inh-2=42
COc1cc(C(=S)N2CCCCC2)ccc1OCC(=O)N1CCCC1 | 13
O=c1[nH]c(=O)n(CCC2=CCCCC2)c(O)c1C=NCCN1CCNCC1 | 14
Cc1cc(=O)oc(C)c1C(=O)n1nc(C)c2c1C[C@@H]1[C@H]2C1(C)C | -6
CSc1ccccc1NC(=O)COc1ccc(S(=O)(=O)N2CCCC2)cc1 | -9
CCOC(=O)N1CCN(C(=O)C(NS(=O)(=O)c2cccc3nsnc23)c2ccccc2)CC1 (stereo not given) | -10
CCn1cc(C(=O)O)c(=O)c2cnc(N3CCN(C(=O)Nc4cccc5ccccc45)CC3)nc21 | 1
S=C(N=Nc1ccccc1)NNc1ccccc1 | 69* | HIV RNase H inh-2=32
CCOC(=O)c1c(-c2ccc(C)s2)csc1NC(=O)c1ccco1 | 13
COCCOC(=O)c1c(C)oc2ccc(OC(=O)c3c(OC)cccc3OC)cc12 | 3
Cn1c(-c2ccc3c(c2)OCO3)cnc1NCc1cccc(Cl)c1 | -2
CC(=O)Nc1nnc(-c2ccc3c(c2)CCCC3)o1 | -63
Cc1cc(NC(=O)CSc2nc3cc4c(cc3c(=O)n2CCc2ccccc2)OCO4)no1 | 78* | HIV RNase H inh-2=71*
O=C(Nc1nnc(-c2ccco2)s1)c1ccccc1 | 23
CN1CCN(c2ccccc2NC(=O)c2cccc(OCc3ccccc3)c2)CC1 | -9
Cc1ccc(-c2nnc3sc(-c4ccc5c(c4)OCCO5)nn23)cc1 | 1
